Source: the supplement of paper PMC12645437, “Orthogonal IMiD-Degron Pairs Induce Selective Protein Degradation in Cells” (ACS Chemical Biology, 2025)
Whole data set: some 8,300 sequences, median “log2 fold change of degron read counts, EGFP-low vs EGFP+ sorted cells (limma voom), compound-induced degradation” near -1.1, cut for the highest 2% near 3.2. The list comes from a sample in which the highest values are over-represented; it also holds similar and randomly drawn sequences.

T1: CRBN, Q96SW2
T1 chain: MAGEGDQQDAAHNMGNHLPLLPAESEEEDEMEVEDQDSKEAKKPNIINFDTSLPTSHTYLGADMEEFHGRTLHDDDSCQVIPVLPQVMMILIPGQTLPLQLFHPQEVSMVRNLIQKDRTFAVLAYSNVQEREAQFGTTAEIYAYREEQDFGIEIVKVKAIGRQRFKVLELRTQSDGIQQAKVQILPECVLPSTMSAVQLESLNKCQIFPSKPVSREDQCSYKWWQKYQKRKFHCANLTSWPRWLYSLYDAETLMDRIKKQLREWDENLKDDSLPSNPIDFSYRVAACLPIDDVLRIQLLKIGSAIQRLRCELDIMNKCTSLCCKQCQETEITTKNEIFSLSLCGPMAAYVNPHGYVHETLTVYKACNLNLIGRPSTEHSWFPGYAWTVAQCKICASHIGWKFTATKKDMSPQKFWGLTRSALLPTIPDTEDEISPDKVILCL


Biological target: T1, CRBN, Q96SW2
Assay: log2 fold change of degron read counts, EGFP-low vs EGFP+ sorted cells (limma voom), compound-induced degradation; higher = more compound-induced degradation of the degron-EGFP fusion; degrons are variants of IKZF1/3 zinc finger 2; compound dose not given here
Conditions: Jurkat, 18 h
Description: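 Pooled library of 8380 IKZF3 ZF2 degron mutants (positions 146-167 varied within the IKZF3 130-189 degron; only the varied core is printed, flanks not printed) fused to EGFP with IRES-mCherry, lentivirally expressed in Jurkat cells. mCherry+ cells were treated with one IMiD compound for 18 h (dose not stated) and FACS-sorted into EGFP-low and EGFP+ populations. Degron sequences were counted by NGS, and log2FC (EGFP-low vs EGFP+) was estimated by limma voom over 3 biological replicates.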

[1] = compound: compound 19 (5-tert-butyl-thalidomide)
[2] = compound: compound 22 (5-morpholino-thalidomide)
[3] = compound: compound 33 (diphenyl IMiD analogue)
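Further: pooled lentiviral library of zinc finger degron-EGFP fusions in mCherry-positive Jurkat cells, FACS-sorted after compound exposure, with degron abundance counted by next-generation sequencing.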

| Sequence | log2 fold change of degron read counts [1] | log2 fold change of degron read counts [2] | log2 fold change of degron read counts [3] | log2 fold change of degron read counts (compound: thalidomide) |
| --- | --- | --- | --- | --- |
| FWCDVCGASFTQKGNLLRHIKL [46F_47W_49D_50V_52G_53A_54S_55F_67L_, Q9UKT9] | 2.69 | 3.48 | 1.06 | -0.779 |
| FTCNQCGHIFTQKGNLLRHIKL [46F_47T_49N_50Q_52G_53H_54I_55F_67L_, Q9UKT9] | -3.22 | -3.78 | -2.72 | -3.39 |
| LFCNQCGFTCTQKGNLLRHIKL [46L_47F_49N_50Q_52G_53F_54T_55C_67L_, Q9UKT9] | -0.962 | -0.778 | -1.34 | -1.55 |
| FACNICGAWFTQKGNLLRHIKL [46F_47A_49N_50I_52G_53A_54W_55F_67L_, Q9UKT9] | -0.878 | -0.37 | -0.973 | -1.22 |
| FECNQCGRSFTQKGNLLRHIKL [46F_47E_49N_50Q_52G_53R_54S_55F_67L_, Q9UKT9] | -2.91 | -4.04 | -3.77 | -2.98 |
| LMCNQCGFPCTQKGNLLRHIKL [46L_47M_49N_50Q_52G_53F_54P_55C_67L_, Q9UKT9] | -2.18 | -2.49 | -1.64 | -1.76 |
| FECEICGHSFTQKGNLLRHIKL [46F_47E_49E_50I_52G_53H_54S_55F_67L_, Q9UKT9] | -3.4 | -3.98 | -3.41 | -3.14 |
| FSCDVCGAVFTQKGNLLRHIKL [46F_47S_49D_50V_52G_53A_54V_55F_67L_, Q9UKT9] | -0.211 | -0.318 | 1.04 | -0.804 |
| FSCPICGRVFTQKGNLLRHIKL [46F_47S_49P_50I_52G_53R_54V_55F_67L_, Q9UKT9] | -0.277 | -0.0789 | 1.53 | 0.556 |
| FMCEICGHFFTQKGNLLRHIKL [46F_47M_49E_50I_52G_53H_54F_55F_67L_, Q9UKT9] | -3.03 | -3.09 | -2.32 | -3.02 |
| FQCEICGALFTQKGNLLRHIKL [46F_47Q_49E_50I_52G_53A_54L_55F_67L_, Q9UKT9] | -1.22 | 1.46 | 1.74 | 3.53 |
| FLCEICGALFTQKGNLLRHIKL [46F_47L_49E_50I_52G_53A_54L_55F_67L_, Q9UKT9] | -0.92 | -1.27 | 0.77 | 1.46 |
| FACEICGALFTQKGNLLRHIKL [46F_47A_49E_50I_52G_53A_54L_55F_67L_, Q9UKT9] | 2.71 | 0.321 | 0.174 | -0.494 |
| FFCEICGALFTQKGNLLRHIKL [46F_47F_49E_50I_52G_53A_54L_55F_67L_, Q9UKT9] | 3.18 | 2.91 | 1.74 | 0.646 |
| FYCEICGALFTQKGNLLRHIKL [46F_47Y_49E_50I_52G_53A_54L_55F_67L_, Q9UKT9] | 3.29 | 3.38 | 2.38 | 0.365 |
| FDCEICGALFTQKGNLLRHIKL [46F_47D_49E_50I_52G_53A_54L_55F_67L_, Q9UKT9] | -0.733 | -1.67 | 0.189 | -0.124 |
